Measured values: PubChem BioAssay (Tox21)
Results filed as inconclusive are left out. Entries that show only a call come without a potency. Unmarked numbers belong to inactive results. Activity calls are given as the source filed them. Unless noted, calls come from the whole dose curve; as a rule, active = well fitted curve in the direction sought with a large enough effect in the repeat runs; inconclusive = weak or mixed curves; inactive = no such curve, though single readings can be large; an effect the other way counts as inactive or inconclusive.

Tests used:
[1] = qHTS assay to identify small molecule agonists of the vitamin D receptor (VDR) signaling pathway - cell viability counter screen (AID 743224); note: nearly all actives have a fitted effect of over 50% in size; note: potency is the fitted concentration of half-maximal effect
Outline: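 Viability is measured in the same wells as the VDR-bla reporter assay: after 16 h compound treatment and 2 h substrate loading, CellTiter-Glo is added and luminescence read 30 min later.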

[2] = qHTS assay to identify small molecule antagonists of the vitamin D receptor (VDR) signaling pathway - cell viability counter screen (AID 743225); note: nearly all actives have a fitted effect of over 50% in size
Outline: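 Cytotoxicity counter screen read by CellTiter-Glo luminescence (30 min, room temperature) in the same wells as the VDR-bla antagonist readout. HEK 293T VDR-UAS-bla cells had 16 h at 37C with compound and 3 nM (final) 1-alpha,25-dihydroxyvitamin D3, then 2 h with FRET substrate.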

[3] = qHTS assay to identify small molecule agonists of the endoplasmic reticulum stress response signaling pathway (AID 1159516; active = well fitted activation curve with a large enough effect in the signal ratio in the repeat runs, not every such curve was filed as active; the % refers to the signal ratio)
Outline: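 Tox21 10K library screened in quantitative HTS format on ESRE-bla HeLa cells, a beta-lactamase reporter under ER stress response element control; 5 hr treatment, FRET read.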

[4] = qHTS assay to identify small molecule agonists of the endoplasmic reticulum stress response signaling pathway - cell viability counter screen (AID 1159517; calls by dose curve; note: series mostly up to about 61 µM; nearly all actives have a fitted effect of over 50% in size)
Outline: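 Cells, HeLa ESRE-bla; density, 1,500/well; dosing, 5 hr at 37 C, 5% CO2; readout, CellTiter-Glo luminescence after 30 min RT.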

[5] = qHTS assay to identify small molecule antagonists of the retinoid-related orphan receptor gamma (ROR-gamma) signaling pathway - cell viability counter screen (AID 1159520); note: nearly all actives have a fitted effect of over 50% in size
Outline: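 Cytotoxicity was read from cellular ATP (CellTiter-Glo luminescence) after 16 hr at 37 C with 1 uM doxycycline induction. The inducer was added 2 hr after compound transfer to Tet-on ROR gamma CHO cells.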

[6] = qHTS assay to identify small molecule agonists of the AP-1 signaling pathway - cell viability counter screen (AID 1159525; calls by dose curve; note: nearly all actives have a fitted effect of over 55% in size; note: potency is the fitted concentration of half-maximal effect)
Outline: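 Luminescent ATP readout (Cell Titer Glo, 30 min RT), normalised to DMSO and tetra n-octyl ammonium bromide controls. Cells were ME-180 AP-1-bla in 0.5% dialyzed FBS Opti-MEM, with a 5 h, 37 °C compound exposure.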

[7] = qHTS assay to identify small molecule agonists of the AP-1 signaling pathway (AID 1159526; calls by dose curve)
[8] = target: Retinoic acid receptor RXR-alpha (Homo sapiens) (UniProt P19793); experiment: qHTS assay to identify small molecule agonists of the RXR signaling pathway (AID 1159527; calls by dose curve; note: nearly all actives have a fitted effect of over 35% in size)
Sequence of Retinoic acid receptor RXR-alpha (Homo sapiens) (P19793 whole entry, looked up): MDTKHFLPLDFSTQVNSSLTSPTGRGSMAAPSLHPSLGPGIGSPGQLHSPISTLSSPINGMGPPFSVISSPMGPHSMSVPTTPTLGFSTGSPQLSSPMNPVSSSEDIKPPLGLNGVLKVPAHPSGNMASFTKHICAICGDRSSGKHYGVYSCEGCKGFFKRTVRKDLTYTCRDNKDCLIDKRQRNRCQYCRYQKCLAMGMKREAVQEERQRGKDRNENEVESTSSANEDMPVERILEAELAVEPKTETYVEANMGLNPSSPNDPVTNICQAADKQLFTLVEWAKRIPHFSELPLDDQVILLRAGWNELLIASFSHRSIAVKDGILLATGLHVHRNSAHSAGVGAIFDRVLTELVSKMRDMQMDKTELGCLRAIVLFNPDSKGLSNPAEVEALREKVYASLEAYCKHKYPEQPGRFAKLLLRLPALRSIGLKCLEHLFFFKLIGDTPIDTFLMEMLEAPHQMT
Outline: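 Agonist-mode beta-lactamase reporter assay: HEK 293T RXR-alpha-UAS-bla cells treated 16 hr at 37 C with compounds, 9-cis retinoic acid as positive control. LiveBLAzer FRET substrate, 405 nm excitation, 460/530 nm emission.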

[9] = qHTS assay to identify small molecule agonists of the RXR signaling pathway - cell viability counter screen (AID 1159529); note: nearly all actives have a fitted effect of over 50% in size; note: potency is the fitted concentration of half-maximal effect
Outline: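 CellTiter-Glo luminescence gave viability in the wells also read for beta-lactamase. Cells (RXR-alpha-UAS-bla HEK 293T, 2% charcoal-stripped FBS medium) had 5 hr plating, then 16 hr compound exposure at 37 C; tetraoctyl ammonium bromide served as positive control.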

[10] = qHTS assay to identify small molecule antagonists of the retinoid acid receptor (RAR) signaling pathway - cell viability counter screen (AID 1159551); note: nearly all actives have a fitted effect of over 35% in size
Outline: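 Cytotoxicity counter screen in C3RL4 cells: 6 h compound exposure with 1 uM retinol (final), viability from cellular ATP by luminescence.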

[11] = qHTS assay to identify small molecule agonists of the retinoic acid receptor (RAR) signaling pathway (AID 1159553); note: potency is the fitted concentration of half-maximal effect
Outline: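 Agonist activity was scored in C3RL4 cells bearing a retinoic acid response element luciferase construct. Cells were treated with compounds for 6 hr at 37 C, and luciferase signal was measured as luminescence.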

[12] = target: Nuclear receptor ROR-gamma (Homo sapiens) (UniProt P51449); experiment: qHTS assay to identify small molecule antagonists of the retinoid-related orphan receptor gamma (ROR-gamma) signaling pathway (AID 1159521; note: nearly all actives have a fitted effect of over 50% in size; note: potency is the fitted concentration of half-maximal effect)
Outline: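 Antagonist read-out: drop in luminescence (ONE-Glo) from an RORE-LUC reporter in CHO cells with doxycycline-inducible ROR-gamma; 2 hr compound pretreatment, 1 uM doxycycline, 16 hr incubation at 37 C.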

[13] = qHTS assay to identify small molecule antagonists of the retinoic acid receptor (RAR) signaling pathway (AID 1159552; note: nearly all actives have a fitted effect of over 50% in size)
Outline: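 Luminescent RARE reporter read-out in C3RL4 cells: 6 hr co-treatment at 37 C of test compounds with retinol at 1 uM final. Cells plated overnight beforehand; luciferase reagent incubated 30 min at room temperature before reading.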

In the case of CC[N+](C)(CC)CCOC(=O)C(O)(c1ccccc1)C1CCCCC1 (configuration not stated), the Potency [1] is reported as “inactive”, the Potency [2] is reported as “inactive” and the Potency [3] is reported as “inactive”. For the same molecule, the Potency [4] was “inactive”, the Potency [5] was “inactive” and the Potency [6] was “inactive”. The Potency [7] was “inactive”, the Potency [8] was “inactive” and the Potency [9] was “inactive”. For the same molecule, the Potency [10] was “inactive” and the Potency [11] was “inactive”.

With CCc1c(C(=O)NN2CCCCC2)nn(-c2ccc(Cl)cc2Cl)c1-c1ccc(Br)cc1 the Potency [1] was 19.5 µM (active), the Potency [2] was “inactive” and the Potency [3] was “inactive”. For the same molecule, the Potency [4] was “inactive”, the Potency [12] was 54.5 µM (active) and the Potency [6] was “inactive”. For the same molecule, the Potency [7] was “inactive”, the Potency [9] was “inactive” and the Potency [10] was “inactive”. The Potency [11] was “inactive”.

With CCCCC1=NC2(CCCC2)C(=O)N1Cc1ccc(-c2ccccc2-c2nn[nH]n2)cc1 the Potency [2] was “inactive”, the Potency [3] was “inactive” and the Potency [4] was “inactive”. For the same molecule, the Potency [5] was “inactive”, the Potency [6] was “inactive” and the Potency [7] was “inactive”. The Potency [8] was “inactive”, the Potency [9] was “inactive” and the Potency [10] was “inactive”. The Potency [13] was “inactive” and the Potency [11] was “inactive”.

For O=[N+]([O-])c1cccc(S(=O)(=O)O)c1, the Potency [1] was “inactive”, the Potency [2] was “inactive” and the Potency [3] was “inactive”. The Potency [4] was “inactive”, the Potency [5] was “inactive” and the Potency [6] was “inactive”. For the same molecule, the Potency [7] was “inactive”, the Potency [8] was “inactive” and the Potency [10] was “inactive”. For the same molecule, the Potency [11] was “inactive”.

For CN(C)CCOC(c1ccccc1)c1ccc(Br)cc1 (configuration not stated), the Potency [2] was “inactive”, the Potency [3] was “inactive” and the Potency [4] was “inactive”. For the same molecule, the Potency [5] was “inactive”, the Potency [12] was “inactive” and the Potency [6] was “inactive”. The Potency [10] was “inactive”.

For CCCCCCCCCCCCCCCCOS(=O)(=O)O, the Potency [3] was “inactive”, the Potency [4] was “inactive” and the Potency [5] was “inactive”. The Potency [12] was “inactive” and the Potency [10] was “inactive”.

For NS(=O)(=O)c1ccc(N2CCCCS2(=O)=O)cc1, the Potency [1] was “inactive”, the Potency [2] was “inactive” and the Potency [3] was “inactive”. For the same molecule, the Potency [4] was “inactive”, the Potency [5] was “inactive” and the Potency [6] was “inactive”. For the same molecule, the Potency [7] was “inactive”, the Potency [8] was “inactive” and the Potency [9] was “inactive”. The Potency [10] was “inactive”, the Potency [13] was “inactive” and the Potency [11] was “inactive”.

With C=C(C)C(=O)OCCO the Potency [1] was “inactive”, the Potency [2] was “inactive” and the Potency [3] was “inactive”. For the same molecule, the Potency [4] was “inactive”, the Potency [5] was “inactive” and the Potency [6] was “inactive”. The Potency [7] was “inactive”, the Potency [8] was “inactive” and the Potency [9] was “inactive”. The Potency [10] was “inactive”, the Potency [13] was “inactive” and the Potency [11] was “inactive”.

In the case of COCCCN1CCC(NC(=O)c2cc(Cl)c(N)c3c2OCC3)CC1, the Potency [1] is reported as “inactive”, the Potency [2] is reported as “inactive” and the Potency [3] is reported as “inactive”. The Potency [4] was “inactive”, the Potency [5] was “inactive” and the Potency [6] was “inactive”. The Potency [7] was “inactive”, the Potency [8] was “inactive” and the Potency [9] was “inactive”. The Potency [10] was “inactive”, the Potency [13] was “inactive” and the Potency [11] was “inactive”.

With C[C@@H](c1ncncc1F)C(O)(Cn1cncn1)c1ccc(F)cc1F (some centres not stated) the Potency [1] was “inactive”, the Potency [2] was “inactive” and the Potency [3] was “inactive”. For the same molecule, the Potency [4] was “inactive”, the Potency [5] was “inactive” and the Potency [6] was “inactive”. The Potency [7] was “inactive”, the Potency [8] was “inactive” and the Potency [9] was “inactive”. The Potency [10] was “inactive”, the Potency [13] was “inactive” and the Potency [11] was “inactive”.

In the case of O=C(OCCc1ccccc1)c1ccccc1, the Potency [1] is reported as “inactive”, the Potency [2] is reported as “inactive” and the Potency [3] is reported as “inactive”. The Potency [4] was “inactive”, the Potency [5] was “inactive” and the Potency [12] was “inactive”. The Potency [9] was “inactive”, the Potency [10] was “inactive” and the Potency [13] was “inactive”. For the same molecule, the Potency [11] was 0.386 µM (active).

With CCOc1ccc(O)cc1 the Potency [3] was “inactive”, the Potency [4] was “inactive” and the Potency [5] was “inactive”. The Potency [6] was “inactive”, the Potency [7] was “inactive” and the Potency [8] was “inactive”. For the same molecule, the Potency [9] was “inactive”, the Potency [10] was “inactive” and the Potency [13] was “inactive”.

With COc1cc2nc(N3CCN(C(=O)C4COc5ccccc5O4)CC3)nc(N)c2cc1OC (configuration not stated) the Potency [1] was “inactive”, the Potency [2] was “inactive” and the Potency [3] was “inactive”. The Potency [4] was “inactive”, the Potency [5] was “inactive” and the Potency [6] was “inactive”. The Potency [7] was “inactive”, the Potency [8] was “inactive” and the Potency [9] was “inactive”. For the same molecule, the Potency [10] was “inactive”, the Potency [13] was “inactive” and the Potency [11] was “inactive”.

With O=C(Nc1ccccc1)c1ccccc1O the Potency [2] was “inactive”, the Potency [3] was “inactive” and the Potency [4] was “inactive”. The Potency [12] was “inactive”, the Potency [6] was “inactive” and the Potency [7] was “inactive”. For the same molecule, the Potency [8] was “inactive”, the Potency [13] was “inactive” and the Potency [11] was 8.63 µM (active).

For Clc1ccc2c(c1)CCc1cccnc1C2=C1CCNCC1, the Potency [3] was “inactive”, the Potency [4] was “inactive” and the Potency [5] was “inactive”. For the same molecule, the Potency [12] was “inactive”, the Potency [7] was “inactive” and the Potency [10] was “inactive”.

With CC(=O)[O][Al][O]C(C)=O the Potency [1] was “inactive”, the Potency [2] was “inactive” and the Potency [3] was “inactive”. The Potency [4] was “inactive”, the Potency [5] was “inactive” and the Potency [6] was “inactive”. The Potency [7] was “inactive”, the Potency [9] was “inactive” and the Potency [10] was “inactive”. For the same molecule, the Potency [11] was “inactive”.

In the case of CCCCCCCCCCCCCCCCCCOS(=O)(=O)O, the Potency [1] is reported as 54.9 µM (active), the Potency [3] is reported as “inactive” and the Potency [4] is reported as “inactive”. The Potency [5] was “inactive”, the Potency [6] was 38.9 µM (active) and the Potency [9] was 43.6 µM (active). The Potency [10] was “inactive”, the Potency [13] was “inactive” and the Potency [11] was “inactive”.

In the case of O=C1[C@H]2CCCC[C@H]2C(=O)N1CCCCN1CCN(c2nsc3ccccc23)CC1, the Potency [1] is reported as “inactive”, the Potency [2] is reported as “inactive” and the Potency [3] is reported as “inactive”. For the same molecule, the Potency [4] was “inactive”, the Potency [5] was “inactive” and the Potency [6] was “inactive”. The Potency [7] was “inactive”, the Potency [10] was “inactive” and the Potency [13] was “inactive”. The Potency [11] was “inactive”.

With Nc1c(CC(=O)O)cccc1C(=O)c1ccc(Br)cc1 the Potency [1] was “inactive”, the Potency [2] was “inactive” and the Potency [3] was “inactive”. For the same molecule, the Potency [4] was “inactive”, the Potency [5] was “inactive” and the Potency [6] was “inactive”. For the same molecule, the Potency [7] was “inactive”, the Potency [9] was “inactive” and the Potency [10] was “inactive”. The Potency [11] was “inactive”.
